# Shown are actives, neighbours in structure and some others; about 7.9% of the full set was active somewhere.
# SW480 rereplic: inducers of DNA re-replication in SW480 colon cancer cells; SW480 DNA re-replication, Hoechst DNA content imaging, 48 h; Potency, µM (top dose mostly 46.1 µM), without a hit: top-dose re-replication activation, hits mostly activators; 340,000 tested, 1.8% active; AID 624297; note: % of control where 0% means no effect; nearly all actives have a fitted effect of over 55% in size
#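 Treated cells incubate 48 hr (37 C, 5% CO2), are stained 40 min with Hoechst, and nuclear fluorescence is enumerated; a rise in nuclei with high DNA signal marks re-replication.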
# MCF10A rerep: DNA re-replication induction in MCF 10a cells; AID 624296; 350,000 tested, 2.9% active; Potency, µM (titrated, usually from 46.1 µM), for the others: at the top dose activity, positive = re-replication, actives largely listed as activators; MCF 10A DNA re-replication, Hoechst nuclear intensity, 48 h; note: % of control where 0% means no effect; nearly all actives have a fitted effect of over 50% in size
# HT1080NT lethal: kills 2HG-producing HT-1080-NT fibrosarcoma cells | HT-1080-NT fibrosarcoma viability, CellTiter-Glo ATP luminescence, 48 h | Potency, µM (doses to about 46.1 µM), without a hit: top-dose activity, negative = less viability, hits mostly cytotoxic | 360,000 tested, 1.6% active;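 note: NT is the 2HG producing partner of a matched IDH1 knockdown line; 0% = DMSO-treated cells and -100% = media-only wells without cells; nearly all actives have a fitted effect of over 55% in size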
#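 HT-1080-NT; 750 cells/well; 5% FBS RPMI; 48 h compound, 37 degrees C; CellTiter-Glo luminescence; curve fitting and curve-class assignment.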
# HT1080 IDH1KD tx: toxicity to HT-1080 IDH1 knockdown cells (counter line) | Potency, µM (series often up to 46.1 µM), without a hit: at the highest dose activity, negative = toxicity, usual class: cytotoxic | AID 686971 | 360,000 tested, 2% active | HT-1080 IDH1 knockdown viability, ATP luminescence, 48 h;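 note: 0% = DMSO wells and -100% = cell-free medium wells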
#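 Assay cells: HT-1080 with IDH1 knockdown, 750 per well, RPMI/5% FBS. Exposure: 48 h at 37 °C following 2 h pre-incubation. Read: CellTiter-Glo luminescence; fitted concentration-response, curve class assigned.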
# KB-3-1 cytotox: kills parental KB-3-1 adenocarcinoma cells | KB-3-1 viability, CellTiter-Glo ATP luminescence, 72 h | Potency, µM (titrated, usually from 46.1 µM), most hits filed as cytotoxic | 400,000 tested, 1.4% active; note: % is set by controls: 0 for no effect and ±100 for the full control effect; nearly all actives have a fitted effect of over 60% in size
#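 72 h, 37 °C compound treatment of KB-3-1 parental cells; CellTiter-Glo added, 10 min, luminescence read. Data corrected against DMSO-only plates and normalized before curve fitting.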
# KB-V1 cytotox: KB-V1 MDR subline cytotoxicity. Potency, µM (series often up to 46.1 µM), actives largely listed as cytotoxic. KB-V1 MDR cells viability, CellTiter-Glo, 72 h. 400,000 tested, 3.4% active. AID 1347076; note: % is set by controls: 0 for no effect and ±100 for the full control effect; nearly all actives have a fitted effect of over 60% in size
#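 Drug-selected KB-V1 cells, grown in DMEM lacking phenol red with 10% FBS, receive compound titrations; after three days at 37 degrees C, surviving cell ATP is quantified by CellTiter-Glo luminescence and responses normalized and curve-fitted.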
# Numbers without * were called inactive; i = inactive; ? = inconclusive; · = no result given; ! = a repeat was not active; [ ] = another dose, or the depositor's remark. Calls come from the whole dose curve; as a rule, active = well fitted curve in the direction sought with a large enough effect; inconclusive = small, poorly fitted or top-dose-only effect, or another doubt; inactive = no such curve, though single readings can be large; an effect the other way counts as inactive or inconclusive. Potency is the fitted concentration of half-maximal effect.
SMILES,SW480 rereplic,MCF10A rerep,HT1080NT lethal,HT1080 IDH1KD tx,KB-3-1 cytotox,KB-V1 cytotox
CCN(CC)CCN1CCn2c3c(c4cc(C)ccc42)CCCC31 (stereo unspecified),14.6µM*,4.11µM*,?,-20.3%,i,i
COC(CNC(=O)C1CCN(C(=O)c2cc3oc(C)cc3n2Cc2c(F)cccc2Cl)CC1)OC,-36.8%,0.0%,3.5%,-15.6%,?,8.2µM*
O=C(NCc1ccccc1)c1nc(S(=O)(=O)Cc2ccccc2)ncc1Cl,-18.1%,?,?,?,i,i
Nc1nonc1-n1nnc(C(=O)N/N=C/c2cccnc2)c1CSC1=NCCS1,5.6%,18.4µM*,?,?,i,i
O=C(/C=C/c1ccccc1)c1ccccn1,?,18.4µM*,?,?,i,i
COc1ccc(NS(=O)(=O)c2cc(C)ccc2NC(=O)c2cc(C)oc2C)cc1,0.731µM*,0.651µM*,0.581µM*,0.92µM*,0.0411µM*,0.259µM*
CCSc1nnc2c(n1)[nH]c1c(C)cccc12,10.5%,-2.0%,?,?,?,16.4µM*
COC(=O)C1=C(C)N(c2ccc(C(=O)OC)cc2)C(=O)C1,-5.4%,6.4%,-5.7%,-0.3%,i,i
OCCOC[C@H]1O[C@H](OCCO)[C@H](OCCO)[C@@H](OCCO)[C@@H]1OCCO (tested in a mixture with another compound),-4.0%,-1.4%,·,·,·,·
COc1ccc(-n2c(-c3cc(-c4ccccc4)sc3N)n[nH]c2=S)cc1,5.2%,-1.6%,16.4µM*,?,?,i
Cc1nnc2ccc(-c3cccc(NS(=O)(=O)c4ccccc4Cl)c3)nn12,-8.3%,?,-28.3%,-12.2%,?,i
Cc1ccc(CNC(=O)CN(C)S(=O)(=O)c2ccc(Br)s2)cc1,·,·,·,·,i,i
O=C(CSc1nc2nc(-c3cccs3)cc(C(F)(F)F)c2c(=O)[nH]1)C(F)(F)F,-0.9%,-2.0%,?,?,?,?
Cc1cc(NC(=O)Cc2ccc(Br)cc2)no1,?,?,1.5%,-1.2%,i,i
S=C1Cc2ccccc2C(c2ccc(Cl)cc2)N1 (stereo unspecified),?,16.4µM*,-11.2%,-22.7%,i,i
Cc1cccc(-c2n[nH]c(=S)n2C)c1,-5.3%,-1.1%,14.6%,15.9%,?,20.6µM*
O=C(Oc1ccc(Cl)c2cccnc12)c1ccco1,?,7.31µM*,?,?,?,?
Cc1oc(-c2ccccc2F)nc1CS(=O)(=O)CC(=O)N1CCN(c2ccc(Cl)cc2)CC1,·,·,·,·,16.4µM*,i
CCCCCCc1nnc(NC(=O)OCC)s1,-4.3%,6.8%,-3.0%,13.0%,i,16.4µM*
CCOc1ccccc1C1CC(=O)Nc2cc(OC)c(OC)c(OC)c21 (stereo unspecified),-4.0%,20.5%,8.0%,13.2%,i,?
Cc1nc2ccc(S(=O)(=O)CCC(=O)Nc3ccc(C(C)C)cc3)cc2s1,·,·,·,·,i,i
CN(Cc1ccccc1)S(=O)(=O)c1ccc(Cl)c(C(=O)NCc2ccncc2)c1,8.4%,19.5%,-5.6%,-9.3%,i,?
CCCCOC(=O)NC1CCc2cc(OC)c(OC)c(OC)c2-c2ccc(SC)c(=O)cc21 (stereo unspecified),?,?,0.0082µM*,0.0092µM*,0.146µM*,0.291µM*
Cc1ccc(C(=O)NCC(=O)N(C)Cc2ccc(Cl)cc2Cl)s1,-8.4%,4.4%,0.3%,6.1%,i,16.4µM*
CN(C)c1ccc(C=c2c3ccccc3n3c2c2c([n+]3C)CCCC2)cc1,-1.7%,?,?,6.51µM*,?,i
SMILES,SW480 rereplic,MCF10A rerep,HT1080NT lethal,HT1080 IDH1KD tx,KB-3-1 cytotox,KB-V1 cytotox
O=C(Nc1ccccc1Cl)c1cc2c(-c3ccccc3)nn(-c3ccccc3)c2s1,·,·,·,·,i,i
Cc1ccc(S(=O)(=O)NC(=O)C2(C)CCN2C(=O)Cc2cccs2)nc1 (stereo unspecified),·,·,20.5%,7.3%,i,i
COC(=O)c1c(-c2ccccc2)csc1NC(=O)CSc1ncnc2sc(C)c(C)c12,3.0%,-6.4%,0.5%,3.4%,i,11.6µM*
CCOC(=O)c1ccc(NC(=O)COc2ccc(CNC3CCCCC3)cc2OC)cc1,?,?,23.1µM*,16.4µM*,i,?
COc1ccc(S(=O)(=O)N2CCCC2CNC(=O)C(=O)NCCc2ccccc2)cc1 (stereo unspecified),?,?,?,18.4µM*,8.2µM*,4.61µM*
Cc1cc(C(=O)CSc2nnc(-c3ccncc3)n2-c2ccccc2)c(C)n1C,-0.1%,0.5%,-0.3%,-3.0%,i,i
O=C1c2c(-c3ccc(Br)cc3)noc2CCN1Cc1cn(-c2ccccc2)nn1,·,·,?,-25.2%,?,?
N#Cc1c(SCC(=O)Nc2nncs2)sc2c(O)cc(=O)[nH]c12,-8.9%,?,3.1%,8.1%,i,?
CCN1C(=O)/C(=C\c2ccncc2)SC1=Nc1ccc(C)c(C)c1,-1.0%,?,-1.6%,-15.9%,?,14.6µM*
Cc1cc(C)cc(NC(=O)CSc2nc3c(c(=O)[nH]2)CN(Cc2ccc(F)cc2)CC3)c1,-4.1%,3.1%,-0.8%,1.7%,i,20.6µM*!
CCOC(=O)c1c(NC(=O)COc2ccc(Cl)cc2C)sc(C(C)=O)c1C,·,·,·,·,i,i
CC(=O)c1cccc(NC(=O)C(C)OC(=O)c2ccc(S(C)(=O)=O)c([N+](=O)[O-])c2)c1 (stereo unspecified),·,·,·,·,?,i
Fc1ccc(Nc2cccc3nccnc23)cc1,-8.3%,-1.9%,9.2%,6.3%,i,i
Cc1ccccc1OCC(=O)N(Cc1cccs1)C1CCS(=O)(=O)C1 (stereo unspecified),-4.6%,-177.8%[0.0737 µM],-1.2%,-3.4%,i,i
CCn1cc(C(=O)OCC(=O)c2cc(C)n(-c3ccccc3)c2C)c(=O)c2ccc(C)nc21,0.0%,-8.1%,-13.9%,-11.5%,i,i
O=C(N1CCOCC1)N1CCCC(c2nc(-c3cccs3)no2)C1 (stereo unspecified),-2.7%,2.4%,10.0%,0.3%,i,14.6µM*

# From PubChem BioAssay
